Consider 73 molecules from PubChem BioAssay AID488890 (Southern Research Specialized Biocontainment Screening …, 2010).

SMILES strings stand for the structures. Screen size: about 320,000 compounds; about 1,300 (0.41%) were called active. Not shown: some 3% with an inconclusive outcome. How the calls were made is not given here. The list is a sample of the results. Results with a measured potency or affinity are listed apart.

The nature of this test: growth inhibition of non-replicating M. tuberculosis (AID 488890).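 Further: plate controls were DMSO cells for no effect and high antibiotic wells for full effect.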 As to conditions: Mycobacterium tuberculosis non-replicating, at 25 µM, stronger effect = higher value.
Regarding `O=c1cccccc1NN=C1CCCCCC1`, the inhibition came out at 15.8%.

In the case of `CCOC(=O)c1sc(NC(=O)CSc2n[nH]c(C)n2)nc1C`, the inhibition was 23.3%. With `CC(=C/c1ccco1)/C=N/NC(=O)c1ccncc1`, the inhibition is 52.5%. For `C/C(=N\Nc1nc(-c2ccccc2O)nc2ccccc12)c1ccccc1` the value was 7.99%; for `CC(C)CCC(C(=O)O)C(C)CC(=O)Nc1ccn(-c2ccccc2)n1` (stereo not drawn), -10%; for `CSCCC(NC(=O)COc1ccccc1)C(=O)N(C)Cc1cccc(F)c1` (stereo not drawn), 23.5%. As for `O=C(O)COc1ccc2c(-c3ccccc3)cc(=O)oc2c1`, the figure is -4.18%; as for `CCN(CC)C(=O)COc1ccc2c(-c3ccccc3)cc(=O)oc2c1`, -10%; as for `Cc1ccc(NC(=O)CN(C)C(=O)CSc2ccccc2F)cc1`, 1.97%. As for `COc1ccc(C(CNC(=O)c2c(C)nn(Cc3ccccc3)c2Cl)N2CCOCC2)cc1` (stereo not drawn), the figure is 11.7%; as for `COc1ccc(OCCC(=O)OCC(=O)NC2CCCCC2)cc1`, 39.1%; as for `COc1ccc(OCCC(=O)OCC(=O)NC2CCCCCCC2)cc1`, 42.5%. As to `O=C(COc1ccc(C(=O)c2ccccc2)cc1)NC1CCCCCC1`, the inhibition turned out to be 55.6%. As for `O=C(COc1ccccc1)NCC(=O)NC1CCCCC1`, the figure is 3.74%. As for `CCOc1ccc(CCNC(=O)CCc2nnc3ccc(N4CCCCC4)nn23)cc1OCC`, the figure is 20.8%. For the molecule `Cc1cccc[n+]1C1C(c2ccccc2)C(C#N)=C(C(=C=[N-])C#N)NC1(O)C1CC1` (stereo not drawn), the inhibition turned out to be 17.4%. Consider `COC(=O)c1ccc(CN2CCN(C3CCCCC3)C(CCO)C2)cc1` (stereo not drawn), for which the inhibition is -2.17%. For `CCOC(=O)[C@@H]1[C@H]2COc3ccc(Br)cc3[C@H]2N2C(=O)N(c3ccc(C(F)(F)F)cc3)C(=O)[C@]12C` the value was 37.9%.

As for `O=C(c1ccc(Br)s1)N1CCCC1`, the inhibition turned out to be 46.3%. As for `O=C(c1ccc(Cl)s1)N1CCCC1`, the figure is 31%; as for `Cc1ccc(NC(=O)CCC(=O)Nc2nnc(C3CCCCC3)s2)cc1`, -1.2%; as for `NC(=NCCc1ccccc1)NS(=O)(=O)c1ccc2ccccc2c1`, 51.5%. As to `CCC(CO)N=CC1=C(O)C(C(=O)c2ccccc2)CCC1=O` (stereo not drawn), the inhibition was found to be 4.93%. As for `CC(=O)Nc1ccc(NC(=O)CSc2nnc(-c3cc4ccccc4o3)n2C)cc1`, the figure is -4.95%; as for `COc1cc(C(=O)O)c2ccccc2n1`, -12.4%. For `COc1cccc2nc3cc(C)c(C)cc3nc12` the value was 39.2%; for `CC(CNC(=O)CN1C(=O)C(=O)N(C2CCCC2)C1=O)c1ccccc1` (stereo not drawn), 21.6%; for `O=C(O)C1=NN(c2ccccc2)C(=O)CC1`, 1.61%. Regarding `CCOc1cc(CNCCO)cc(Br)c1OCc1cccs1`, the inhibition worked out at 73.5%. As for `CCOc1cc(CNCCO)cc(Br)c1OCc1ccccc1`, the inhibition came out at 75.9%. On to `COc1cc(CNCCO)cc(Br)c1OCc1ccccc1`, for which the inhibition worked out at 28.5%. In the case of `COc1cc(CNCCO)cc(Br)c1OCc1ccccc1Cl`, the inhibition came to 79%. For `COCCNC(=O)COc1coc(CN2CCN(Cc3ccccc3)CC2)cc1=O` the value was 0.19%. With `CCOc1ccc2oc(C(=O)NNC(=O)c3csc(N4CCOCC4)n3)c(C)c2c1`, the inhibition was found to be 75.8%. In the case of `Cc1cccc(C(=O)NNC(=O)c2csc(N3CCOCC3)n2)c1C`, the inhibition was -2.47%. As for `CCN(N=Nc1cccc([N+](=O)[O-])c1)c1cccc([N+](=O)[O-])c1`, the figure is -3.89%; as for `CC1(C)CC(=O)C(N=Nc2cccc([N+](=O)[O-])c2)=C(O)C1`, -5.61%; as for `COCC(C)n1c(SCC(=O)N2CCOCC2)nc2ccccc2c1=O` (stereo not drawn), 3.46%. For `CCC(C)[C@H](NC(=O)[C@@H]1CSC2c3ccccc3C(=O)N21)C(=O)N1CCCCC1` (stereo partly drawn) the value was 12.4%; for `O=C(O)c1ccc(-c2nnc(-c3ccc([N+](=O)[O-])cc3)o2)cc1`, -2.79%; for `Oc1ccc(-c2nnc(SCc3ccccc3)o2)cc1`, 77.5%. For `O=C(CSc1nnc(-c2ccc(O)cc2)o1)Nc1ccccc1` the value was 63.5%; for `Cc1ccc(C(=O)CSc2nnc(-c3ccccc3)o2)cc1`, 64.9%; for `O=C(CSc1nnc(-c2ccncc2)o1)c1cccc([N+](=O)[O-])c1`, 70.5%.

With `OCC#CCSc1nnc(-c2ccncc2)o1`, the inhibition is 23.9%. With `CCSc1nnc(-c2ccncc2)o1`, the inhibition is 0.24%. As for `COc1ccc(-c2nnc(SCC#CCO)o2)cc1OC`, the figure is 45.7%; as for `CCOCCCNC(=O)c1cc2c(s1)-c1ccccc1SC2`, 9.76%. For `CC(=O)Nc1nccc(-c2cc(-c3ccccc3)no2)n1`, the inhibition was 2.66%. As for `COc1ccccc1N(CC(O)Cn1c2ccccc2c2ccccc21)S(=O)(=O)c1ccccc1` (stereo not drawn), the figure is 31.5%; as for `Cc1ccccc1C(=O)NNC(=O)c1ccc2nc[nH]c2c1`, 8.7%; as for `COc1ccc(S(=O)(=O)Nc2cccc3c2O[C@H](CN(C)S(=O)(=O)c2ccc(Cl)cc2)[C@H](C)CN([C@H](C)CO)C3=O)cc1`, 51.4%. As for `O=c1c2ccccc2ncn1-c1ccc(Cl)c(Cl)c1`, the figure is 1.67%; as for `COc1cc(Cl)cc(C=O)c1OCC(=O)O`, 8.45%. For `COc1ccc(CCNC(=O)C2CCCN2C(=O)Nc2ccc(Cl)cc2)cc1OC` (stereo not drawn) the value was 20.8%. On to `C=CCSc1nnc(-c2cccc3ccccc23)o1`, for which the inhibition worked out at 5.5%. For `C#CCSc1nnc(-c2sc3ccccc3c2Cl)o1` the value was 71.8%. As for `Cc1ccc(CSc2nnc(-c3cccc4ccccc34)o2)cc1`, the figure is 14.4%; as for `Cc1ccccc1-c1nnc(SCC#N)o1`, 15.7%; as for `C#CCSc1n[nH]c(=O)n1-c1cccc(C(F)(F)F)c1`, 3.27%.

As for `O=C(N/N=C/c1c(O)n(-c2ccc(Cl)cn2)c(=O)c2ccccc12)C1CC1`, the inhibition is 6.8%. Take `O=C(CCNc1n[nH]c(=O)[nH]c1=O)N/N=C\c1cccc(OCc2ccccc2)c1`: the inhibition amounted to 10.7%. For `COc1ccc(NC(=O)c2ccc(C(=O)c3ccccc3)o2)cc1` the value was -11.3%; for `COc1cccc(NC(=O)c2ccccc2)c1`, 4.57%. As for `CC(=O)Nc1ccc(NC(=O)c2ccc(-c3ccc([N+](=O)[O-])cc3)o2)cc1`, the figure is 28.3%. As to `COc1ccc(CCNC(=O)c2ccc(-c3ccc([N+](=O)[O-])cc3)o2)cc1OC`, the inhibition was determined as 60.1%.

On to `COc1cccc(NC(=O)CC(=O)c2ccc([N+](=O)[O-])cc2)c1`, for which the inhibition came to 47%. For `Cc1ccccc1NC(=O)c1ccc(Cn2cc([N+](=O)[O-])cn2)o1` the value was 46.5%. Consider `Cc1cc(NC(=O)c2ccc(Cn3cc([N+](=O)[O-])cn3)o2)no1`, for which the inhibition stood at 14.1%. As for `COc1cccc(NC(=O)CNC(=O)c2ccc([N+](=O)[O-])cc2)c1`, the figure is 12.4%. For `CSc1nc2n(n1)C(C)C1=C(CCCC1=O)N2` (stereo not drawn) the value was -15.3%; for `CC(=O)Nc1ccc(NC(=O)c2ccc(S(=O)(=O)N(C)c3ccccc3)cc2)cc1`, -4.01%. As for `COc1ccc(C(=O)OCc2c(-c3ccccc3)ncc3ccccc23)cc1`, the figure is 14.9%.
